The results in this text go back to the OligoGym collection.
Also: reference of the scale not given here.

The target of the first experiment is MRPL14. The experiment is described as follows: pooled miR-30 sensor sort-seq; sequence = guide strand. The conditions noted are these: shRNA.
TTAATTCGTGTCCCCACAGGGT came in with a sensor-assay potency score (higher = more potent) of -1.22. Still for that read-out and setting: the value for TTATAGACATGGATGCAGCGAG was -0.0779; that for TGAATCGCACTCAGACTCCCAG was -0.455. The same measure, in the same setting: the value for TTGTCCACCACTCGTACCCGCG was -1.02; that for TTGCCCACTCCATTCTTCTTAT was -0.852. Still for that read-out and setting: the value for TCATCTTCTGAATCGCACTCAG was -0.0883.

The next experiment addresses MRPL21. The experiment is described as above. The conditions noted are these: shRNA.
The sequence TTTTAGGAACATATCCTGGTAG gave a sensor-assay potency score (higher = more potent) of 0.0621. The same measure, in the same setting: the value for TTGAAGTTTTTCCTTTTCCTGA was -0.489; that for TCTGTGAATTGAACCTTCGAGA was -0.658; that for TCGAACAAGATCCTTTCCGAGG was -1.49. Turning to TTCTTCTTGAAGTTTTTCCTTT, the sensor-assay potency score (higher = more potent) is -0.465. Same read-out and setting: the value for TTCTACTCGAACAAGATCCTTT was 0.318; that for TATCCGGAGGACAGTCTGCGGG was -1.15; that for TTTAGGAACATATCCTGGTAGA was -0.392. The same measure, in the same setting: then TTATCCGGAGGACAGTCTGCGG, with -1.53; and TTCATTTCCAATTAAGATCAGG, with -0.523; and TATCCTGGTAGATATGAAGTGC, with -0.473. In turn, AATTGAACCTTCGAGAAGCAGA displayed a sensor-assay potency score (higher = more potent) of -0.954.

The target in the next experiment is MRPL30. The description is as above. The conditions noted are these: shRNA.
As to TTCAATTTTGCATTCACTGAAG, the sensor-assay potency score (higher = more potent) is -0.704. Same read-out and setting: then TTTGTGACGAATCCAATCTGTA, with -0.546.

With TATTCTTGTGAACTTGAGGGGT, the sensor-assay potency score (higher = more potent) amounted to 0.0626. On the same count and under the same terms, then ATTCTTGTGAACTTGAGGGGTA, with -0.0278; and TAGACATGTTCTCCTCTGCTGG, with -0.684. Regarding TCACAGTCTGTAGTCTGCCTGG, the sensor-assay potency score (higher = more potent) was -0.534. On the same count and under the same terms, then TTTTTCTAATCCAAGCATCTTT, with -0.539; and TTTGTCACAGTCTGTAGTCTGC, with -0.242; and TATTCTGGTAACAATATGCAGT, with -0.632. Still for that read-out and setting: the value for TTAAATAAAAACAATTTGCATT was -0.896.

In another experiment the target is MRPS18C. The description is as above. The conditions noted are these: shRNA.
The sequence TTTCTTCCCACAAAGACCTGTA yielded a sensor-assay potency score (higher = more potent) of 0.204. Still for that read-out and setting: then TAGGGTCCTTGAGATATGCAGG, with -0.899; and TTTCTTTCTGTTTCTTCCCACA, with -1.1; and TGTGATTTCTTTCTGTTTCTTC, with 0.701. On the same count and under the same terms, the value for TTGAGCTCTCTTAATTGCTTTT was -1.05.

In turn, TACCTGTTGTGAACAACCTCTT showed a sensor-assay potency score (higher = more potent) of 0.47. As to ATACCTGTTGTGAACAACCTCT, the sensor-assay potency score (higher = more potent) is -0.0858. Still for that read-out and setting: the value for TTTGAGCTCTCTTAATTGCTTT was -0.321; that for TTGTGAACAACCTCTTCTCCAA was -0.0976.

As to TACCAAGTGTGTCAACTTCTTC, the sensor-assay potency score (higher = more potent) was -0.886.

In turn, ATTTCTTTCTGTTTCTTCCCAC had a sensor-assay potency score (higher = more potent) of 0.584. In turn, TGCTTTTGTGATTTCTTTCTGT came in with a sensor-assay potency score (higher = more potent) of 0.125.
